Data published in the supplement of paper PMC6555819.

Legend:
Experiment in all cases: PBM binding z-score (relative to random genomic background probes); higher = stronger binding; sequences stand for … in GC…GCGATTGACAGCGTAGAATGAAGG
[1] = test system: FXR:RXRa (NR concentration 270 nM, RXRa partner concentration 90 nM)
How it was run: (§1)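 Ligand-free nuclear receptor dimers were bound for 1 h to custom Agilent 4×180K protein-binding microarrays. Detection used antibodies against each partner (one per run). Binding z-scores rest on regression-normalized fluorescence, with random background probes as the reference.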

[2] = test system: LXRa:RXRa (NR concentration 270 nM, RXRa partner concentration 90 nM)
How it was run: as §1

[3] = test system: LXRa homodimer (NR concentration 270 nM)
How it was run: as §1

[4] = test system: LXRb:RXRa (NR concentration 270 nM, RXRa partner concentration 90 nM)
How it was run: as §1

[5] = test system: LXRb homodimer (NR concentration 270 nM)
How it was run: as §1

[6] = test system: PPARa:RXRa (NR concentration 270 nM, RXRa partner concentration 90 nM)
How it was run: as §1

[7] = test system: PPARg:RXRa (NR concentration 180 nM, RXRa partner concentration 90 nM)
How it was run: as §1

[8] = test system: PPARg:RXRa 270nM:90nM, anti-RXR (NR concentration 270 nM, RXRa partner concentration 90 nM)
How it was run: as §1

[9] = test system: PPARg:RXRa 30nM:10nM, anti-RXR (NR concentration 30 nM, RXRa partner concentration 10 nM)
How it was run: as §1

[10] = test system: PPARg:RXRa 90nM:30nM, anti-RXR (NR concentration 90 nM, RXRa partner concentration 30 nM)
How it was run: as §1

[11] = test system: PPARg:RXRa DBDmut IVT, anti-RXR (DBD mutation: RXRa K156A/R161A, NR concentration 270 nM, RXRa partner concentration 90 nM)
How it was run: as §1

[12] = test system: PPARg:RXRa IVT, anti-PPARg (NR concentration 270 nM, RXRa partner concentration 90 nM)
How it was run: as §1

[13] = test system: PPARg DBDmut:RXRa IVT, anti-PPARg (DBD mutation: PPARg1 K132A/R137A, NR concentration 270 nM, RXRa partner concentration 90 nM)
How it was run: as §1

[14] = test system: PPARg DBDmut IVT, anti-PPARg (DBD mutation: PPARg1 K132A/R137A, NR concentration 270 nM)
How it was run: as §1

[15] = test system: PPARg homodimer (NR concentration 180 nM)
How it was run: as §1

[16] = test system: PXR:RXRa (NR concentration 270 nM, RXRa partner concentration 90 nM)
How it was run: as §1

[17] = test system: PXR homodimer (NR concentration 270 nM)
How it was run: as §1

[18] = test system: RARa:RXR (NR concentration 270 nM, RXRa partner concentration 90 nM)
How it was run: as §1

[19] = test system: RARa homodimer (NR concentration 270 nM)
How it was run: as §1

[20] = test system: RARb:RXRa (NR concentration 270 nM, RXRa partner concentration 90 nM)
How it was run: as §1

Sequence	PBM binding z-score [1]	PBM binding z-score [2]	PBM binding z-score [3]	PBM binding z-score [4]	PBM binding z-score [5]	PBM binding z-score [6]	PBM binding z-score [7]	PBM binding z-score [8]	PBM binding z-score [9]	PBM binding z-score [10]	PBM binding z-score [11]	PBM binding z-score [12]	PBM binding z-score [13]	PBM binding z-score [14]	PBM binding z-score [15]	PBM binding z-score [16]	PBM binding z-score [17]	PBM binding z-score [18]	PBM binding z-score [19]	PBM binding z-score [20]
ATATGTAGGTTAAGGCTCATTCAGGTTGGTTCGC	0.549	0.861	0.334	0.683	0.0062	3.43	5.54	5.46	2.91	5.15	7.51	7.12	5.15	3.53	2.08	0.38	0.413	0.411	0.882	1.02
CATCGGAGGACAGAAGGTCAGAGCTGTCCGCTTT	1.15	1.44	0.265	0.77	-0.44	1.8	0.369	1.27	-0.542	0.627	-0.292	0.418	-0.481	-1.29	0.568	1.12	-0.438	1.86	-0.23	2.86
CTCGAAAGGTCGTGCTCAGGTGAGTATTCCAAAC	5.42	3.85	0.158	3.32	0.259	4.52	2.26	3.47	0.582	1.86	0.897	1.51	0.28	0.396	1.7	3.33	0.16	4.06	0.262	3.76
GCTGCTAGGTCAACAGATGGTCAGCTAAAGCTCG	3.13	2.22	-0.297	1.37	-0.198	2.99	2.43	2.5	0.277	1.86	4.44	3.68	-0.0685	-0.727	1.6	1.22	-0.762	2.23	-0.595	3.97
TCTTGTAGATCAGCAGATTAAGAAAGCTGGCCAA	-0.0778	-0.0855	-0.478	-0.134	-0.494	0.385	-0.628	0.95	2.75	1.92	1.64	-0.0378	-0.256	0.452	-0.374	-0.148	-0.568	-0.157	0.205	-0.229
CCGAGTGGGGCAGAAAGGTTACCATACCATCCGG	0.579	0.723	0.104	0.959	-0.975	2.23	1.76	2.79	0.657	2.3	1.16	1.76	-1.17	-1.29	0.799	1.05	0.126	1.5	-0.131	1.63
CCTGCTAGGTCACGGTCAGCTAATCTACAGTATG	4.56	3.65	0.541	2.45	0.134	4.05	4.31	4.17	1.72	3.2	5.34	5.12	1.07	0.203	2.79	2.08	-0.469	3.24	1.67	4.46
